The source of these data is PubChem BioAssay (Tox21).

“And” between values parts separate entries of the source, which are not always exact repeats. Equal entries are not always repeated. Inconclusive results are not listed. A call without a number means that no potency is given here. The source holds several records for some structures; these can differ, active in one and inactive in another. The source made the active and inactive calls. The call rests on the fitted dose curve; in most records, active means well fitted activation curve with a large enough effect in the repeat runs; inconclusive means weak or mixed curves; inactive means flat fitted curve, though single readings scatter.
Potency means the concentration at half of the fitted maximal effect.

The assay is described as follows: A CellTox Green Cytotoxicity Assay to monitor cytotoxicity in HepG2 cells - 32 hour (AID 1224883). Further: nearly all actives have a fitted effect of over 50% in size. The note with it: CellTox Green fluorescence; series mostly up to 76.8 µM. An excerpt:
National Center for Advancing Translational Sciences [NCATS]
NIH Chemical Genomics Center [NCGC]
U.S. Environmental Protection Agency [EPA]
National Institutes of Environmental Health Sciences [NIEHS]
National Toxicology Program [NTP]
Cell-based models are critical for drug discovery. Determining the natural cytotoxic effects resulting from test compounds is an essential research activity. A CellTox Green Cytotoxicity Assay to monitor cytotoxicity in real time of continues cell culture during 40 hours of the compound treatment was used to screen Tox21 10K library compounds in HepG2 cells. CellTox Green Cytotoxicity Assay is a nonlytic, homogeneous, biofluorescent method to measure cytotoxicity in cell culture after experimental manipulation. The assay system uses a proprietary asymmetric cyanine dye that is excluded from viable cells but preferentially stains the dead cell's DNA. […] Viable cells produce no appreciable increases in fluorescence. Therefore, the fluorescence signal produced by the binding interaction with dead cell DNA is proportional to cytotoxicity.
The mixture of HepG2 cell suspension and reagents were dispensed at 600cells/6 ul/well in 1536-well tissue culture treated black solid bottom plates using a Multidrop dispenser. After the assay plates were incubated at a 37 C/5% CO2 incubator for 5 hours, 23 nL of compounds dissolved in DMSO, positive and negative controls was transferred to the assay plate by a pintool work station. The plates were incubated at 37 C for 40 hours. The fluorescence intensity were measured at 0h, 8h, 16h, 24h, 32h and 40h time points using ViewLux plate reader during compound treatment.
As for `COc1cccc2c1C(=O)c1c(O)c3c(c(O)c1C2=O)C[C@@](O)(C(=O)CO)C[C@@H]3O[C@H]1C[C@H](N)[C@H](O)[C@H](C)O1`, the Potency result was “inactive and 21.3 µM (active)”.
For `CC(=O)C1(C)CC2=C(CCCC2(C)C)CC1C` (stereo not given) the value was “inactive”.
The value for `CC1=CCC(C(C)(C)O)CC1` (stereo not given) was “inactive and 21.9 µM (active)”; that for `c1ccc2sc(SSN3CCOCC3)nc2c1` was 54.8 µM (active) and 54.9 µM (active).
With `CCOCCOCCO`, the Potency result was “inactive”.
Consider `CCCCc1oc2ccccc2c1C(=O)c1cc(I)c(OCCN(CC)CC)c(I)c1`, for which the Potency is 34.9 µM (active) and 26.8 µM (active).
Turning to `COC(=O)C1=C(C)NC(C)=C(C(=O)OCCN(C)Cc2ccccc2)C1c1cccc([N+](=O)[O-])c1` (stereo not given), the Potency was 48.7 µM (active) and inactive.
The value for `CC(C)OC(=O)C(C)(C)Oc1ccc(C(=O)c2ccc(Cl)cc2)cc1` was “inactive”; that for `CC(C)OB(OC(C)C)OC(C)C` was “inactive”.
With `CCC(C)(O)CCCC(C)C` (stereo not given), the Potency result was “inactive”.
Turning to `C=C(C)C1CC=C(C)CC1` (stereo not given), the Potency result is “inactive”.
Turning to `C#C[C@]1(O)CC[C@H]2[C@@H]3CCC4=Cc5oncc5C[C@]4(C)[C@H]3CC[C@@]21C`, the Potency result is “inactive”.
As to `COC(=O)Nc1nc2ccc(S(=O)c3ccccc3)cc2[nH]1` (stereo not given), the Potency entry is “inactive and 952 nM (active)”.
For the molecule `C[C@]12CC[C@H]3[C@@H](CCC4=CC(=O)CC[C@@]43C)[C@@H]1CC[C@@H]2C(=O)CO`, the Potency entry is “inactive”.
Take `CC(CCC(=O)O)(c1ccc(O)cc1)c1ccc(O)cc1`: the Potency result is “inactive”.
For the molecule `O=C(/C=C/C=C/c1ccc2c(c1)OCO2)N1CCCCC1`, the Potency entry is “inactive”.
As to `Cc1[nH]c(=O)c(C#N)cc1-c1ccncc1`, the Potency entry is “inactive”.
For `Nc1ccc(Nc2ccccc2)cc1` the value was “inactive”; for `S=C(NC1CCCCC1)NC1CCCCC1`, “inactive”; for `CN(C)CCN(Cc1cccs1)c1ccccn1`, “inactive”.
On to `CCCCOCCOCCO`, for which the Potency entry is “inactive”.
`CCCCC(CC)COCC1CO1` (stereo not given): the Potency result is “inactive”.
For `COC(=O)c1ccccc1` the value was “inactive”.
As for `C=C(C)C(=O)OCCOC(=O)C(=C)C`, the Potency entry was “inactive”.
As to `Cc1ncc[nH]1`, the Potency entry is “inactive”.
The value for `c1ccc2c(c1)Oc1ccccc1S2` was “inactive”.
For `CCCC(=O)O` the value was “inactive”; for `CC(=O)CC/C=C(\C)CCC=C(C)C`, “inactive”.
For `c1ccncc1` the value was “inactive”.
As to `COc1c(Cl)c(Cl)c(Cl)c(Cl)c1Cl`, the Potency result was “inactive”.
For `CCC(C)c1ccccc1O` (stereo not given) the value was 48.6 µM (active); for `O=C(Nc1ccc(Cl)cc1)Nc1ccc(Cl)c(Cl)c1`, “inactive”.
Take `CCCCNS(=O)(=O)c1ccccc1`: the Potency entry is “inactive”.
The value for `CCOC(=O)C(C#N)=C(c1ccccc1)c1ccccc1` was “inactive”; that for `Cc1cccc(N(C)C(=S)Oc2ccc3ccccc3c2)c1` was “inactive”.
The value for `O=C(COc1ccc(Cl)cc1)N1CCN(Cc2ccc3c(c2)OCO3)CC1` was “inactive”; that for `COc1ccc(C(=O)CC(=O)c2ccc(C(C)(C)C)cc2)cc1` was “inactive and 67.4 nM (active)”.
For `CN(C)c1nc(N(C)C)nc(N(C)C)n1` the value was “inactive”; for `O=C(/C=C/c1ccccc1)OCc1ccccc1`, “inactive”.
On to `O=S(=O)(O)c1ccc(O)cc1`, for which the Potency entry was “inactive”.
